Holding throughout (settings): primary human HUVEC with PBMC; actives raise or lower the signal
Read-out in assay [1]: Monocyte Chemoattractant Protein-1 (MCP1), CCL2 (gene 6347)
In words: BSK_LPS_MCP1: BioMAP Diversity Plus: LPS Assay for Monocyte Chemoattractant Protein-1 (MCP1) Biomarker Activity (AID 2283081).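 On AC50: secreted MCP-1 protein quantified by ELISA in culture supernatant.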 The method in brief: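 ELISA read-out of MCP-1 after 24 h chemical dosing of a human umbilical vein endothelial cell/peripheral blood mononuclear cell co-culture stimulated with LPS. Gain or loss of signal fitted relative to DMSO controls.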

Assay [2] is described as follows: BSK_LPS_PGE2: BioMAP Diversity Plus: LPS Assay for Prostaglandin E2 (PGE2) Biomarker Activity (AID 2283082).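 On AC50: secreted prostaglandin E2 measured by ELISA in LPS-stimulated co-culture.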 An outline of the steps:
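ELISA read-out of PGE2 from human umbilical vein endothelial cells co-cultured with peripheral blood mononuclear cells under LPS, 24 h post-dose. Gain or loss of signal scored relative to DMSO baseline.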

Read-out in assay [3]: Macrophage colony-stimulating factor (MCSF), CSF1 (gene 1435)
Briefly: BSK_LPS_MCSF: BioMAP Diversity Plus: LPS Assay for Macrophage colony-stimulating factor (MCSF) Biomarker Activity (AID 2283083). The method in brief:
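HUVEC + PBMC co-culture (human primary), 24 h post-dose; M-CSF by ELISA; gain/loss of signal fitted bidirectionally vs DMSO baseline.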

Read-out in assay [4]: Tissue Factor, F3 (gene 2152)
In words: BSK_LPS_TissueFactor: BioMAP Diversity Plus: LPS Assay for Tissue Factor Biomarker Activity (AID 2283084). The method in brief:
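HUVEC/PBMC co-culture, LPS-activated; CD142 ELISA read 24 h post-dose; bidirectional curve fit vs DMSO negative control.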

Read-out in assay [5]: Tumor necrosis factor (Homo sapiens) (UniProt P01375)
In words: BSK_LPS_TNFa: BioMAP Diversity Plus: LPS Assay for Tumour Necrosis Factor alpha (TNFa) Biomarker Activity (AID 2283085).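 On AC50: TNFa protein level quantified by ELISA in the co-culture.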 An outline of the steps:
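HUVEC/PBMC co-culture, LPS-stimulated; 24 h post-dose; TNFa by ELISA; gain or loss of signal fitted bidirectionally vs DMSO baseline.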

Read-out in assay [6]: Vascular cell adhesion molecule 1 (VCAM1), VCAM1 (gene 7412)
In words: BSK_LPS_VCAM1: BioMAP Diversity Plus: LPS Assay for Vascular cell adhesion molecule 1 (VCAM1) Biomarker Activity (AID 2283086). The method in brief:
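ELISA read-out of VCAM-1 at 24 h post-dosing in an LPS-driven HUVEC/PBMC primary human co-culture; gain or loss of signal fitted bidirectionally against DMSO baseline. Cytotoxicity tracked in parallel cultures by SRB total-protein staining.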

Read-out in the next assay: CD38, CD38 (gene 952)
In words: BSK_SAg_CD38: BioMAP Diversity Plus: SAg Assay for CD38 Biomarker Activity (AID 2283087). An outline of the steps:
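Measures CD38 on a human endothelial/PBMC co-culture driven by SEB and TSST-1, 24 h after compound exposure, using ELISA with fluorescence detection; DMSO defines baseline for bidirectional curve fitting.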

Read-out in another assay: CD40, CD40 (gene 958)
Briefly: BSK_SAg_CD40: BioMAP Diversity Plus: SAg Assay for CD40 Biomarker Activity (AID 2283088). An outline of the steps:
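HUVEC/PBMC co-culture, 24 h post-dose; CD40 by ELISA, fluorescence intensity; bidirectional fit vs DMSO negative control.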

Read-out in another assay: CD69, CD69 (gene 969)
Briefly: BSK_SAg_CD69: BioMAP Diversity Plus: SAg Assay for CD69 Biomarker Activity (AID 2283089).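 On AC50: cell surface CD69 protein quantified by ELISA with fluorescence detection.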 The method in brief:
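Endothelial/PBMC co-culture; chemical added; 24 h incubation; CD69 ELISA with fluorescence detection; bidirectional fit vs DMSO.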

Read-out in assay [7]: Monocyte Chemoattractant Protein-1 (MCP1), CCL2 (gene 6347)
In words: BSK_SAg_MCP1: BioMAP Diversity Plus: SAg Assay for Monocyte Chemoattractant Protein-1 (MCP1) Biomarker Activity (AID 2283090). The method in brief:
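Values derive from bidirectional fitting of ELISA-measured MCP1 against DMSO controls. Readings were taken 24 h after dosing human vascular endothelial cells co-cultured with peripheral blood mononuclear cells under superantigen stimulation.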

Several values for one entry are separate records, joined by “and”; a condition that tells them apart may be missing. Identical values can stand only once. Some compounds were tested as several samples or in several runs, with calls that do not always agree. Activity calls are given as the source filed them. How the source made its calls: active means hit-call score of the fitted dose curve at least 0.9, where 1 is the maximum; inactive means score below 0.9.

Chain of Tumor necrosis factor (Homo sapiens) (P01375 whole entry, looked up): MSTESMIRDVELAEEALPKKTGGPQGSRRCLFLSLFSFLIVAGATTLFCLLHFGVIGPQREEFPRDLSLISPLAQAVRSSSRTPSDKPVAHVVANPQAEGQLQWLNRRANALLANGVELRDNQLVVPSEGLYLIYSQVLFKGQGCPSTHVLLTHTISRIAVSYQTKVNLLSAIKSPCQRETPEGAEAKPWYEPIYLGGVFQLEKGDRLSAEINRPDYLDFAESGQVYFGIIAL

In general, AC50 refers to the concentration at which the activity in the assay is half-maximal. Consider `OCCN1CN(CCO)CN(CCO)C1`, for which the AC50 in assay [1] was 13.1 µM (active); in [3], 25.7 µM (active); in assay [4], 20 µM (active); in assay [5], 36.6 µM (active); in assay [6] it was 31.1 µM (active); in the assay with CD38, CD38 (gene 952) it was 31.6 µM (active). The AC50 in the assay with CD40, CD40 (gene 958) is 31.1 µM (active); in the assay with CD69, CD69 (gene 969), 38.7 µM (active); in [7], 20 µM (active). Also, the result in [2] was inactive.
Consider `Cc1ccc(C(=O)c2ccccc2)cc1`, for which the outcome is “inactive” in assay [1]; “inactive” in assay [3]; “inactive” in assay [4]; “inactive” in [5]; “inactive” in assay [6]; “inactive” in the assay with CD38, CD38 (gene 952). Also, the outcome in the assay with CD40, CD40 (gene 958) was “inactive”; with CD69, CD69 (gene 969), “inactive”; in assay [7] it was “inactive”. The AC50 in assay [2] was 1.05 µM (active).
As to `O=C(O)C(F)(F)OC(F)(F)C(F)(F)OC(F)(F)C(F)(F)OC(F)(F)C(F)(F)C(F)(F)C(F)(F)F`, the AC50 in assay [1] was 52.4 µM (active) and 46.7 µM (active); in assay [2], 37.8 µM (active) and 25.8 µM (active); in [3], 55.1 µM (active) and 44.7 µM (active); in assay [4], 54.8 µM (active) and 30 µM (active); in assay [5], 50 µM (active) and 46.4 µM (active); in the assay with CD38, CD38 (gene 952), 45.5 µM (active) and 47.5 µM (active). The AC50 is 43.7 µM (active) and 45.3 µM (active) with CD40, CD40 (gene 958); 42.8 µM (active) and 32 µM (active) with CD69, CD69 (gene 969); 48.8 µM (active) and 47.2 µM (active) in [7].
As for `CN(Cc1cnc2nc(N)nc(N)c2n1)c1ccc(C(=O)N[C@@H](CCC(=O)O)C(=O)O)cc1`, the AC50 in assay [1] was 0.1 µM (active). Also, the outcome is “inactive” in assay [1]; “inactive” in assay [2]; “inactive” in assay [3]; “inactive” in [4]; “inactive” in assay [5]; “inactive” in the assay with CD38, CD38 (gene 952). The outcome with CD40, CD40 (gene 958) was “inactive”; in the assay with CD69, CD69 (gene 969), “inactive”; in [7], “inactive”.
Turning to `CCCCC(CC)C(=O)OCCOCCOCCOCCOC(=O)C(CC)CCCC` (stereo unspecified), the outcome in assay [1] is “inactive”; in assay [2], “inactive”; in [4], “inactive”; in assay [5], “inactive”; in [6] it was “inactive”; with CD38, CD38 (gene 952), “inactive”. Also, the outcome is “inactive” with CD40, CD40 (gene 958); “inactive” with CD69, CD69 (gene 969); “inactive” in [7]. In addition, the AC50 in assay [3] was 20 µM (active).
As for `O=C(O)CCC(F)(F)C(F)(F)C(F)(F)C(F)(F)C(F)(F)F`, the result in assay [1], in [2], in assay [3], in assay [4], in assay [5] and in [6] was inactive. The outcome with CD38, CD38 (gene 952) is “inactive”; in the assay with CD40, CD40 (gene 958), “inactive”; with CD69, CD69 (gene 969), “inactive”; in assay [7], “inactive”.
For the compound `C[C@]12CC[C@@H]3c4ccc(O)cc4CC[C@H]3[C@@H]1C[C@@H](O)[C@@H]2O`, the outcome in assay [1] was “inactive”; in assay [2] it was “inactive”; in assay [3], “inactive”; in [4] it was “inactive”; in assay [5], “inactive”; with CD38, CD38 (gene 952), “inactive”. The outcome with CD40, CD40 (gene 958) was “inactive”; with CD69, CD69 (gene 969) it was “inactive”; in assay [7], “inactive”.
Regarding `O=C(CC(=O)C(F)(F)C(F)(F)C(F)(F)F)c1cccs1`, the AC50 in assay [1] was 30 µM (active) and 40.4 µM (active); in assay [3] it was 30 µM (active); in assay [4], 10.4 µM (active); in assay [5], 15.2 µM (active); with CD38, CD38 (gene 952), 23.1 µM (active) and 28.6 µM (active); with CD40, CD40 (gene 958), 17 µM (active) and 16.2 µM (active). Moreover, the AC50 was 17.6 µM (active) and 30 µM (active) with CD69, CD69 (gene 969); 37.4 µM (active) and 41.6 µM (active) in assay [7]. The result in assay [2], in [3], in assay [4] and in assay [5] was inactive.
Take `O=P(O)(O)CCC(F)(F)C(F)(F)C(F)(F)C(F)(F)C(F)(F)C(F)(F)F`: the outcome in assay [1] was “inactive”; in assay [2], “inactive”; in assay [3], “inactive”; in assay [4], “inactive”; in assay [5], “inactive”; with CD38, CD38 (gene 952) it was “inactive”. In addition, the outcome in the assay with CD40, CD40 (gene 958) is “inactive”; with CD69, CD69 (gene 969), “inactive”; in [7], “inactive”. In [4], the AC50 is 5.95 µM (active).
`O=S(=O)(O)C(F)(F)C(F)(F)C(F)(F)C(F)(F)C(F)(F)C(F)(F)C(F)(F)C(F)(F)C(F)(F)C(F)(F)F`: the AC50 in assay [1] is 6.6 µM (active); in assay [4] it was 13.3 µM (active); in [5] it was 8.87 µM (active) and 13.3 µM (active); in the assay with CD40, CD40 (gene 958), 13.3 µM (active) and 7.42 µM (active); in [7], 8.67 µM (active). In addition, the outcome is “inactive” in assay [1]; “inactive” in assay [2]; “inactive” in assay [3]; “inactive” in assay [4]; “inactive” in the assay with CD38, CD38 (gene 952); “inactive” with CD69, CD69 (gene 969). The result in assay [7] was inactive.
Regarding `Oc1c(Cl)cc(Cl)cc1Sc1cc(Cl)cc(Cl)c1O`, the AC50 in assay [1] was 31.4 µM (active) and 30.1 µM (active); in [2], 20 µM (active); in assay [3] it was 26.3 µM (active); in assay [4] it was 34 µM (active) and 33.6 µM (active); in [5] it was 29.9 µM (active) and 30 µM (active); with CD38, CD38 (gene 952), 9.47 µM (active) and 9.95 µM (active). The AC50 with CD40, CD40 (gene 958) was 13.8 µM (active) and 9.99 µM (active); in the assay with CD69, CD69 (gene 969), 13.2 µM (active) and 16.2 µM (active); in assay [7] it was 8.87 µM (active) and 5.21 µM (active). Besides, in [2], the outcome was inactive.
Regarding `C=CC(=C)CC/C=C(\C)CCC=C(C)C`, the outcome in assay [1], in [2], in assay [3], in [4], in assay [5] and in [6] was inactive. Moreover, the outcome with CD38, CD38 (gene 952) is “inactive”; in the assay with CD40, CD40 (gene 958), “inactive”; with CD69, CD69 (gene 969), “inactive”. Further, the AC50 in assay [7] was 0.042 µM (active).
For `Oc1cc2ccccc2cc1O`, the outcome in [1] is “inactive”; in assay [2] it was “inactive”; in assay [3], “inactive”; in assay [4], “inactive”; in [5], “inactive”; with CD38, CD38 (gene 952), “inactive”. Also, the outcome was “inactive” with CD40, CD40 (gene 958); “inactive” with CD69, CD69 (gene 969); “inactive” in [7].

The values above are taken from PubChem BioAssay (EPA / NIEHS).
